# Assay results as given in PubChem BioAssay AID686978 (National Center for Advancing Translational Sciences (NCATS), 2013).
# Several values for one entry are separate records, joined by “and”; a condition that tells them apart may be missing. Equal values may be shown once. Hit rate of the full screen: of about 420,000 compounds, about 64,000 (15%) were called active. Another 27% or so got no clear call; they are omitted. The call rests on the fitted dose curve; in most records, active means well fitted inhibition curve with a large enough effect; inconclusive means small, poorly fitted or top-dose-only effect; inactive means flat fitted curve, though single readings scatter. The list is a sample of the results. Where a call stands in place of a potency, no number is given.
# Assay: qHTS for Inhibitors of human tyrosyl-DNA phosphodiesterase 1 (TDP1): qHTS in cells in absence of CPT; further: nearly all actives have a fitted effect of over 55% in size
# Conditions: DT40 Tdp1-/- hTDP1 cells, no CPT, ATP luminescence, 48 h; activity change, negative = growth inhibition: at 46.2 µM (top of the series)
# Summary of the method: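 No-CPT arm: Tdp1-/-;hTDP1 DT40 cells (400/well) plus compounds, incubated ≥48 hr at 37 °C. Readout CellTiter-Glo luminescence.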
# Potency means the concentration at half of the fitted maximal effect.
row,Compound,Potency
1,CCOc1ccc(NC(=O)CN(C)C(=O)CSc2ccccc2)cc1OCC,inactive
2,O=C(NCCCN1CCCC1=O)c1cccc(S(=O)(=O)NCc2ccccc2)c1,inactive
3,COc1ccc(C2CC(c3cccs3)Nc3nnnn32)cc1 (configuration not stated),inactive
4,Cc1ccc(Cn2c(C)c3cnn(CC(=O)NCc4ccccc4)c(=O)c3c2C)cc1,2.91 µM (active)
5,CCCCc1ccc(NC(=O)NCc2cccnc2)cc1,inactive
6,Cc1cccc(C)c1NC(=O)CN(C)C(=O)CCC(=O)c1ccccc1,inactive
7,CCOc1ccc(NC(=O)CC2C(=O)N(c3cccc(OC)c3)C(=O)N2C2CCCCC2)cc1 (configuration not stated),inactive
8,CCC1CCCCN1C(=S)Nc1ccc(C(C)=O)cc1 (configuration not stated),inactive
9,O=C(OCc1ccc([N+](=O)[O-])cc1)c1ccccn1,inactive
10,Cc1cccc(-n2nc3c(c2NC(=O)c2ccc(Br)o2)CSC3)c1C,inactive
11,C#CCOCCOCCOCCNc1nc(N2CCN(C(=O)CCCCCCCCCCNC(=O)[C@H]([C@@H](C)CC)n3cc(CCCCN=C(N)N)nn3)CC2)nc(N2CCN(C(=O)CCCCCCCCCCNC(=O)[C@H](CO)n3cc(CCCSC)nn3)CC2)n1,8.2 µM (active)
12,O=C(O)c1ccccc1C(=O)NC1=NN(c2ccccc2)CC1,inactive
13,O=C(COC(=O)CNC(=O)C1CCCCC1)NCc1ccccc1,inactive
14,CCCc1c(C(=O)O)cnn1-c1ccc(Cl)cc1,inactive
15,Cc1nnc(SCC(=O)NCc2ccccc2Cl)c2nn(-c3ccccc3)c(C)c12,23.1 µM (active)
16,O=C1OC(C(=O)Nc2cccc(Br)c2)Cc2ccccc21 (configuration not stated),inactive
17,COc1cccc(N(CC(=O)NC2CCCC2)C(=O)Cn2nnc(-c3ccc(C)cc3)n2)c1,inactive
18,CCOc1ccc(N(CC(=O)NCc2ccc(OC)cc2)S(=O)(=O)c2c(C)noc2C)cc1,inactive
19,COC(=O)c1ccc2nc(-c3cccc(Br)c3)c(Cc3ccccc3C(F)(F)F)n2c1,inactive
20,CCc1c(C)sc(NC(=O)/C=C/c2ccc3c(c2)OCO3)c1C(=O)OC,inactive
21,NNC(=O)COc1ccc(C2SCCS2)cc1,inactive
22,CCCN(CC(=O)Nc1ccc(C(N)=O)cc1)CC(=O)Nc1ccccc1C,inactive
23,COc1ccc(C(=O)NCc2ccccc2C)cc1S(=O)(=O)NC1CCCC1,inactive
24,Cc1ccc(OC(=O)c2cncc(Br)c2)c(C)c1,inactive
25,COc1ccc(OC)c(-n2nnc3c(sc4nc(C)c(Br)c(C)c43)c2=O)c1,inactive

row,Compound,Potency
1,Cc1cc2nc(-c3ccc(F)cc3)c(Cc3ccsc3)n2c(C)c1Br,11.6 µM (active)
2,O=C(c1ccco1)N1CCN(CCOc2ccccc2)CC1,inactive
3,COC(=O)c1sc(N)c(C(=O)OC)c1COC(=O)CNS(=O)(=O)c1ccc(C)cc1,inactive
4,Cc1ccc(-n2cc3ccc([N+](=O)[O-])cc3n2)cc1,16.4 µM (active)
5,CCN(CC)CCn1cnc2c1c(=O)n(CCOC(=O)c1cc(OC)c(OC)c(OC)c1)c(=O)n2C,inactive
6,CCOc1ccccc1N(CC(=O)NC1CCCCC1)C(=O)CCCC(=O)Nc1ccccn1,inactive
7,COc1cc(C(=O)NCCS(=O)(=O)N2CCN(c3ccccc3)CC2)cc(OC)c1OC,20.6 µM (active)
8,CCCCOc1ccc(C(=O)Nc2cccc(-c3nc4ccccc4o3)c2C)cc1,inactive
9,O=C(CSc1ccc(/C=N/NC(=O)c2cccc(F)c2)o1)Nc1ccccc1,inactive
10,COc1ccc(S(=O)(=O)N(CC(=O)N/N=C/c2ccc(C(=O)O)cc2)Cc2ccccc2)cc1OC,inactive
11,COC(=O)c1cccc(C(=O)N2CCCC(Nc3ccc4c(c3)OCCO4)C2)c1 (configuration not stated),inactive
12,CCN(CC)c1ccc(/C=C/c2c(C)cnc3ccc(C)cc23)cc1,20 µM (active)
13,CCOc1ccc(CN(Cc2ccco2)S(=O)(=O)c2ccc(-n3cnnn3)c(OC)c2)cc1,16.4 µM (active)
14,O=C1c2ccccc2NC(c2ccccc2O)N1NS(=O)(=O)c1ccccc1 (configuration not stated),inactive
15,Cc1c(Cl)cccc1NC(=O)CCC(=O)N/N=C/c1ccco1,inactive
16,CCOc1ccccc1NC(=O)Cn1c(=O)n(Cc2ccccc2)c(=O)c2c(C)c(C(=O)N(C)C)sc21,inactive
17,NNc1nnc(Cc2ccncc2)c2ccccc12,inactive
18,Cc1ccccc1C(=O)Nc1ccccc1Sc1ccccc1,inactive
19,CCN(CC)C(=O)C1=C(C)N(Cc2ccccc2)C(=O)C(CC(=O)NC(c2ccccc2)c2ccccc2)C1 (configuration not stated),18.4 µM (active)
20,C=CCn1c(SCC(=O)NCC2CCCO2)nc2sc(C)c(C)c2c1=O (configuration not stated),inactive
21,O=C(COc1ccc2c(c1)CCC2)N1CCN(c2ccc(F)cc2)CC1,inactive
22,CC/C(C)=N/Nc1nc2sc3c(c2c(=O)[nH]1)CC(C)(C)OC3,inactive
23,CCOC(=O)Cc1cccc(-c2cc(CCCCCCc3ccc(O[C@H]4O[C@H](COC(C)=O)[C@@H](OC(C)=O)[C@H](OC(C)=O)[C@@H]4OC(C)=O)c(-c4cccc(CC(=O)OCC)c4)c3)ccc2O[C@H]2O[C@H](COC(C)=O)[C@@H](OC(C)=O)[C@H](OC(C)=O)[C@@H]2OC(C)=O)c1,inactive
24,Cc1ccc(C2=CSC3=NS(=O)(=O)CCN23)cc1C,inactive
25,Cc1nnc(SCC(=O)N2CCN(c3ccccc3)CC2)n1-c1ccccc1,inactive

row,Compound,Potency
1,CCOC(=O)c1c(C)[nH]c(=S)c(C#N)c1-c1ccccc1,inactive
2,N#Cc1cccc(CSc2ncnc(N)n2)c1,inactive
3,CC(=O)NC1C(Oc2ccc(C=O)cc2)OC(COC(C)=O)C(OC(C)=O)C1OC(C)=O (configuration not stated),inactive
4,Cc1nc(CN2CCN(C(=O)CCc3nnc(Cc4c[nH]c5ccccc45)o3)CC2)cs1,inactive
5,O=C(O)c1ccccc1/C=N/Nc1ccc(S(=O)(=O)Nc2ccc(Cl)cc2)cc1[N+](=O)[O-],inactive
6,O=C1CCC/C(=N\NC(=O)NC2CCCCC2)C1,inactive
7,CCCC(=O)N1CCC1(C)C(=O)NCc1ccc(SC)cc1 (configuration not stated),inactive
8,O=C(CN1C(=O)NC2(CCOc3ccccc32)C1=O)NCc1ccc(F)cc1 (configuration not stated),inactive
9,Cc1ccc2sc(NNC(=O)c3ccc4c(c3)OCCO4)nc2c1C,inactive
10,C=CCn1c(SCc2ccc(Cl)c(Cl)c2)nnc1C(CO)NC(=O)c1ccc(OC)cc1 (configuration not stated),20.6 µM (active)
11,COc1ccc(C(=O)OCC(=O)Nc2cccc(C(C)=O)c2)cc1OC,inactive
12,Cc1ccc2cccc(NC(=O)C(C)Oc3ccc(C)c(C)c3)c2n1 (configuration not stated),inactive
13,CCCCN1C(=O)C(CC(=O)NCc2cccs2)CC(C(=O)N2CCCCCC2)=C1C (configuration not stated),inactive
14,C/C(=N\NC(=O)CNc1cccc2ccccc12)c1ccc(Br)s1,8.2 µM (active)
15,CCc1noc(C)c1C(=O)N1CCCC(N2CCN(c3ccc(F)cc3)CC2)C1 (configuration not stated),inactive
16,Cc1cc(C)c(NC(=O)CSc2nc3nccnc3c(=O)n2CCc2c[nH]c3ccccc23)c(C)c1,inactive
17,COC(=O)[C@@]1(Cc2ccc(F)cc2)[C@H]2c3cc(C(=O)N(C)C)n(CCc4c[nH]c5ccc(OC)cc45)c3C[C@H]2CN1C(=O)c1ccccc1,23.1 µM (active)
18,CN(C)/C=C/C(=O)c1ccccc1F,inactive
19,O=C(NNC(=O)c1cc(-c2ccccc2Cl)nc2ccccc12)c1csc(N2CCOCC2)n1,inactive
20,COC(=O)Nc1ccc(S(=O)(=O)N(C)CC(F)(F)C(F)F)cc1,inactive
21,O=C(OCCN=C1NS(=O)(=O)c2ccccc21)c1cccc([N+](=O)[O-])c1,inactive
22,O=C(Nc1cccnc1)c1cc(Cl)ccc1Cl,inactive
23,Oc1ccc(Br)cc1C1C=C(c2ccc3c(c2)OCO3)NC(c2ccc(Cl)cc2)N1 (configuration not stated),5.01 µM (active)
24,COc1ccc(C(=O)NCCNc2ccc([N+](=O)[O-])cn2)cc1,inactive
25,COc1ccc(Cc2nnnn2CC(=O)O)cc1,inactive

row,Compound,Potency
1,CSc1ncnc2c1ncn2CCCNCc1cccs1,inactive
2,CCOC(=O)CNC(=O)CSc1nnnn1-c1cc(C)ccc1C,inactive
3,Cc1ccc(SCCN2C(=O)NC(C)(C)C2=O)cc1,inactive
4,CC1(C)CN(CCc2ccccc2)C(=O)[C@H]1CC(=O)Nc1ccc(Br)cc1,inactive
5,CCOC(=O)N1CCC(c2cc(=O)n(-c3ccccc3)[nH]2)CC1,inactive
6,COc1cc(OC)cc(C(=O)Nc2ccc(-c3nc4ccccc4o3)c(O)c2)c1,16.4 µM (active)
7,Cc1[nH]c(C)c(S(=O)(=O)N2CCN(c3cccc(C(F)(F)F)c3)CC2)c1C(=O)N1CCCCC1,10.3 µM (active)
8,Cc1cccc(NC(=O)c2ccc(S(=O)(=O)N(C)c3ccccc3)cc2)n1,20.6 µM (active)
9,COc1ccccc1N1CCN(CCN2C(=O)c3ccccc3C(C)(C)C2=O)CC1,26.6 µM (active) and 23.1 µM (active)
10,CCOC(=O)c1c(C)oc2nc(C)nc(Nc3ccc(CC)cc3)c12,inactive
11,CN(c1ccccc1)S(=O)(=O)c1ccc(Cl)c(C(=O)OCC(=O)NCc2ccco2)c1,inactive
12,CC(C)(C)NC(=O)CN(C(=O)c1csnn1)c1ccccc1-c1ccccc1,inactive
13,Nc1nc(N)c(N=O)c(N)n1,inactive
14,COc1cc(S(=O)(=O)Nc2ncn[nH]2)ccc1Cl,inactive
15,COC(=O)c1sccc1NC(=O)c1ccc(Cl)cc1,inactive
16,O=C(NCCCN1CCCCCC1)C1CC(=O)N(C2CCCC2)C1 (configuration not stated),inactive
17,Cc1ccc(N(C(=O)CNC(=O)c2ccco2)C(C(=O)NC2CCCC2)c2ccncc2)cc1 (configuration not stated),inactive
18,CC(=O)Nc1ccccc1C(=O)C(=O)Nc1ccc(F)cc1,inactive
19,O=C1C(=O)N(CCCO)C(c2ccccc2)/C1=C(\O)c1ccc(Br)cc1 (configuration not stated),inactive
20,CC1CCN(CCCn2c(SCC(=O)NC3CCCC3)nc3ccccc3c2=O)CC1,inactive
21,COc1ccc(NC(=O)CSCc2ccc([N+](=O)[O-])cc2)cc1OC,inactive
22,CCc1ccc(Oc2coc3cc(O)ccc3c2=O)cc1,inactive
